Drawing on PubChem BioAssay (EPA / NIEHS), this text covers outcome and AC50 for 14 molecules.

Where “and” joins values, the source holds several entries; their conditions need not be identical. Identical values can stand only once. Inconclusive results are not listed. Calls of active or inactive are those of the source. Rule for the calls, unless noted: active = hit-call score of the fitted dose curve at least 0.9, where 1 is the maximum; inconclusive = response in the unintended direction; inactive = score below 0.9.

As usually defined, the AC50 is the concentration at which the activity in the assay is half-maximal.

Test [1] deals with Nuclear receptor subfamily 1 group I member 2 (Homo sapiens) (UniProt O75469). In words: NVS_NR_hPXR: NovaScreen (NVS) Nuclear Receptor Binding Assay for human Pregnane X Receptor (PXR) (AID 2283365).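 Note: a drop in FRET signal versus DMSO baseline means the compound binds.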 In outline:
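Cell-free TR-FRET binding assay with extracted human PXR protein, read 2 h after dosing. Primary screen run in duplicate at 25 uM, actives followed in concentration series; loss of signal fitted against DMSO baseline.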

Test [2] addresses Peroxisome proliferator-activated receptor gamma (Homo sapiens) (UniProt P37231). Nature of the test: NVS_NR_hPPARg: NovaScreen (NVS) Nuclear Receptor Binding Assay for human Peroxisome Proliferator-activated Receptor gamma (PPARg) (AID 2283370). Summed up:
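Cell-free fluorescence polarization binding to human PPARg protein, read 2 h after dosing. Primary screen in duplicate at 25 uM, actives followed in concentration series; loss of signal relative to DMSO scored.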

Test [3] concerns the target mouse Estrogen Receptor alpha (Era), Esr1 (gene 13982) (UniProt P19785). In words: NVS_NR_mERa: NovaScreen (NVS) Nuclear Receptor Binding Assay for mouse Estrogen Receptor alpha (Era) (AID 2283378).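 Note: hit means loss of bound radioligand signal relative to DMSO.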 Summed up:
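Cell-free radioligand competitive displacement binding, read by filter-based scintillation counting 18 h after dosing. Primary screen run in duplicate at 25 uM, actives retested in concentration series; loss of signal versus DMSO.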

For test [4], the target named is Agonist Androgen Response Element (ARE), AR (gene 367) (UniProt P10275). Nature of the test: OT_AR_ARELUC_AG_1440: Odyssey Thera (OT) 24-hour CHO-K1 Luciferase Assay for Agonist Androgen Response Element (ARE) (AID 2283379). Summed up:
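Agonist mode, 24 h exposure in CHO-K1 ARE-luciferase cells; values reflect luminescence induction over vehicle.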

For test [5], the target named is Estrogen receptor beta (Homo sapiens) (UniProt Q92731). In words: OT_ER_ERbERb_1440: Odyssey Thera (OT) 24-hour HEK293T Protein-Complementation Assay for Estrogen Receptor-beta/-beta Homodimer (AID 2283380).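 Note: fluorescence gain from ER beta LBD homodimer complementation read by laser scanning cytometry; scored as signal increase over DMSO baseline for both agonists and antagonists.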 In outline: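 Fluorescence increase, nuclear for agonists or whole-cell for antagonists, relative to DMSO vehicle, quantified by laser scanning cytometer after fixation and Draq5 staining. Readout from 24 h treatment of HEK293T cells carrying complementation-paired ER beta LBD (aa 310-547).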

Test [6] deals with Estrogen receptor (Homo sapiens) (UniProt P03372). In words: OT_ERa_GFPERaERE_0480: Odyssey Thera (OT) 8-hour HeLa Transcription Induction Assay for Estrogen Receptor (AID 2283381; active = hit-call score of the fitted dose curve at least 0.9, where 1 is the maximum; inactive = score below 0.9). In outline:
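Fluorescent reporter signal, imaged by microscopy and scored with image-analysis algorithms, was taken 8 h after chemical dosing of HeLa cells; activity was fitted upward relative to DMSO.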

Test [7] shares this target. In words: OT_ERa_GFPERaERE_0120: Odyssey Thera (OT) 2-hour HeLa Transcription Induction Assay for Estrogen Receptor (AID 2283382). Summed up:
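HeLa, 384-well, 2 h chemical exposure; GFP reporter induction (ERE), fluorescence microscopy; high content image analysis; positive fitting direction vs DMSO.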

In test [8] the target is Bile acid receptor (Homo sapiens) (UniProt Q96RI1). Nature of the test: OT_FXR_FXRSRC1_0480: Odyssey Thera (OT) 8-hour HEK293T Protein-Complementation Assay for Farnesoid X receptor/SRC-1 Co-activator (AID 2283383). Summed up: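 Human kidney HEK293T cells carried FXR/SRC-1 fragment-complementation constructs. Compounds were added and incubated 8 h. Reporter reassembly upon receptor–co-activator interaction was then quantified by fluorescence, with curves fitted in the positive direction relative to DMSO.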

Test [9] deals with Glucocorticoid receptor (Homo sapiens) (UniProt P04150). In words: NVS_NR_hGR: NovaScreen (NVS) Nuclear Receptor Binding Assay for human Glucocorticoid Receptor (GR) (AID 2283363).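 For AC50: activity is loss of specific radioligand binding signal relative to DMSO.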 Summed up: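 Competitive displacement of a labelled ligand was measured on cell-free receptor preparations after 16 h exposure. Initial testing used 25 uM in duplicate with plate controls; confirmed actives went into concentration series.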

Test [10] deals with Retinoic acid receptor RXR-alpha (Homo sapiens) (UniProt P19793). In words: OT_NURR1_NURR1RXRa_0480: Odyssey Thera (OT) 8-hour HEK293T Protein Complementation Assay for Nurr1/retinoid X receptor (RXR) (AID 2283385). In outline: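 8 h compound exposure, HEK293T; Nurr1/RXRα fragment complementation; fluorescence intensity; positive fitting direction vs DMSO baseline.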
Test [11] addresses human Thyroid Receptor Alpha (TRa), THRA (gene 7067) (UniProt P10827). Nature of the test: NVS_NR_hTRa_Antagonist: NovaScreen (NVS) Nuclear Receptor Binding Assay for human Thyroid Receptor Alpha Antagonism (TRa) (AID 2283362).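 Note: activity is loss of signal relative to DMSO baseline.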 In outline:
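Cell-free AlphaLISA chemiluminescent binding read 1 h after dosing, antagonist mode; signal loss versus DMSO baseline. Primary screen in duplicate at 25 uM, then concentration series for actives.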

For test [12], the target named is rat Androgen Receptor (AR), Ar (gene 24208) (UniProt P15207). In words: NVS_NR_rAR: NovaScreen (NVS) Nuclear Receptor Binding Assay for rat Androgen Receptor (AR) (AID 2283366). Summed up: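 Cell-free radioligand binding on extracts of prostate from testosterone-pretreated rats, read by filter-based scintillation counting 18 h after dosing. Loss of bound signal fitted positively versus DMSO; primary screen in duplicate at 25 uM, actives followed up in concentration series.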

In test [13] the target is Bile acid receptor (Homo sapiens) (UniProt Q96RI1). In words: OT_FXR_FXRSRC1_1440: Odyssey Thera (OT) 24-hour HEK293T Protein-Complementation Assay for Farnesoid X receptor/SRC-1 Co-activator (AID 2283384). Summed up: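 Compounds are applied to human kidney HEK293T cells expressing bait and prey fused to reporter protein fragments; after 24 h, reconstituted reporter fluorescence is measured. Activity is fitted as signal gain over DMSO.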

Test [14] addresses human Dopamine Transporter (DAT), SLC6A3 (gene 6531) (UniProt Q01959). Nature of the test: NVS_TR_hDAT: NovaScreen (NVS) Transporter Assay for human Dopamine Transporter (DAT) (AID 2283374).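 Note: activity means loss of bound radioligand signal relative to DMSO.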 Summed up: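 Test chemicals were first screened in duplicate at 25 uM, with actives retested as concentration series. Displacement of a specific radioligand from cell-free human dopamine transporter was measured after 1 h by filtration and scintillation counting.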

In test [15] the target is human Norepinephrine Transporter (NET), SLC6A2 (gene 6530) (UniProt P23975). Nature of the test: NVS_TR_hNET: NovaScreen (NVS) Transporter Assay for human Norepinephrine Transporter (NET) (AID 2283377).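 Note: cell-free membrane protein extracted from CHO cells expressing human NET; displacement of radioligand from human NET seen as loss of scintillation signal.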 In outline: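 Scintillation counts of filter-retained radioligand served as the readout, taken 1 h post-dosing in a cell-free CHO-derived system. Test chemicals ran first at 25 uM in duplicate; confirmed hits were retested across concentrations.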

The target of test [16] is Retinoic acid receptor alpha (Homo sapiens) (UniProt P10276). Nature of the test: NVS_NR_hRARa_Agonist: NovaScreen (NVS) Nuclear Receptor Binding Assay for human Retinoic Acid Alpha Receptor Agonism (RAR) (AID 2283361). Summed up: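 Readout is time-resolved fluorescence resonance energy transfer after a 2 h exposure of cell-free extracted receptor protein. Initial testing used 25 uM in duplicate, with concentration-response follow-up for active chemicals.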

Chain of Agonist Androgen Response Element (ARE), AR (gene 367) (P10275 whole entry, looked up): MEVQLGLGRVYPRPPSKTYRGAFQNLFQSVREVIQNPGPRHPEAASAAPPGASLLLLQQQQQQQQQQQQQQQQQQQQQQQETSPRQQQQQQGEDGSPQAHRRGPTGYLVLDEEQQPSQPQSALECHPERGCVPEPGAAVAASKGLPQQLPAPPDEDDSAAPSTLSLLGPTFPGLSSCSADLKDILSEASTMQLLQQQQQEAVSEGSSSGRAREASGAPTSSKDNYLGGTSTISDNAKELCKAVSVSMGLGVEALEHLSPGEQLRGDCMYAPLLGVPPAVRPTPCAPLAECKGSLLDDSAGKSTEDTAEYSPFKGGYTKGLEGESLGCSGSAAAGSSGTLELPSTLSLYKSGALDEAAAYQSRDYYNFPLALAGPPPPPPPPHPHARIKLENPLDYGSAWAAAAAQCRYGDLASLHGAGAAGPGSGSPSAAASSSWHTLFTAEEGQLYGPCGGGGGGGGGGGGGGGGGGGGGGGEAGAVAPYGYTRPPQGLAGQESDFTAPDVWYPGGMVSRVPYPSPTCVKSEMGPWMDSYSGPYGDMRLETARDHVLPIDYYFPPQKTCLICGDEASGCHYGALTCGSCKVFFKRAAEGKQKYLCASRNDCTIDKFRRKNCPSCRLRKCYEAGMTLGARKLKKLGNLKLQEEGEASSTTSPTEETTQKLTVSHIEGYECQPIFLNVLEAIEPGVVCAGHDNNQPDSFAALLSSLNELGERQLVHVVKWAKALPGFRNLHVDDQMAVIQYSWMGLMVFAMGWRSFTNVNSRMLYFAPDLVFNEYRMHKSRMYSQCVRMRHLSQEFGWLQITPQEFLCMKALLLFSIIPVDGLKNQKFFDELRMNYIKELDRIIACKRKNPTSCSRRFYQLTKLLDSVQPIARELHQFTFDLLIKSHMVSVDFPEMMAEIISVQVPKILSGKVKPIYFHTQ
Chain of Glucocorticoid receptor (Homo sapiens) (P04150 whole entry, looked up): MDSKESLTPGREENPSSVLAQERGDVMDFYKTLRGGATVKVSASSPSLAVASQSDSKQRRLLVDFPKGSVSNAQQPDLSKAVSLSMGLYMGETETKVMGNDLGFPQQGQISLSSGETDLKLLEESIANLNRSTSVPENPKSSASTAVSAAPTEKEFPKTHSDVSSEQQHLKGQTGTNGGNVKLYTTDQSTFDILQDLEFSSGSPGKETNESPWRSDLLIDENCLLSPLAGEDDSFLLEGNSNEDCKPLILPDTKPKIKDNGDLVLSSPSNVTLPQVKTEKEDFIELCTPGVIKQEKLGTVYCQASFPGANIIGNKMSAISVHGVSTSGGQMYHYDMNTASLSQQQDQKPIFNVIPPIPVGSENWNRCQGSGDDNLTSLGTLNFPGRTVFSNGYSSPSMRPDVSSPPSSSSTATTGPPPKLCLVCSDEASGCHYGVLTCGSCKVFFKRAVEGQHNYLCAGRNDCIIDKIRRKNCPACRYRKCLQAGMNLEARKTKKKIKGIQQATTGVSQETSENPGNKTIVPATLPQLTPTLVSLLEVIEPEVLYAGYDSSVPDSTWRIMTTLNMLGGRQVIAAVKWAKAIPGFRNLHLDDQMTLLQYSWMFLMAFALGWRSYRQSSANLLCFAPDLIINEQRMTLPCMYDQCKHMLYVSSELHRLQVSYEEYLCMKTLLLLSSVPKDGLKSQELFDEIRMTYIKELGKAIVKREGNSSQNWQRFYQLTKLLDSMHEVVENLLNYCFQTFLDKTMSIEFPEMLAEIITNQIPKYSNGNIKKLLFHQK
Chain of Nuclear receptor subfamily 1 group I member 2 (Homo sapiens) (O75469 whole entry, looked up): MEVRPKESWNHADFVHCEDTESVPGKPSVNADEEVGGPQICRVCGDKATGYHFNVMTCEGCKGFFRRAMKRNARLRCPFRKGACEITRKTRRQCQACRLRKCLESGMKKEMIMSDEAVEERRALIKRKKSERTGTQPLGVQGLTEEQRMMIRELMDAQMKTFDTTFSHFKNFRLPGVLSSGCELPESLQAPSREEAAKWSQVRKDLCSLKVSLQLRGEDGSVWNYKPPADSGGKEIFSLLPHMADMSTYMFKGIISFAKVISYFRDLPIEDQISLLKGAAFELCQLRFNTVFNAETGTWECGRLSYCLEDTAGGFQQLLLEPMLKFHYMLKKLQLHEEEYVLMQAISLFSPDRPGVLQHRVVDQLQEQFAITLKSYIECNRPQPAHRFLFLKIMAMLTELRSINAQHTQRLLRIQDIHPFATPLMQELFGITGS
Chain of Retinoic acid receptor RXR-alpha (Homo sapiens) (P19793 whole entry, looked up, the tested form may be a part): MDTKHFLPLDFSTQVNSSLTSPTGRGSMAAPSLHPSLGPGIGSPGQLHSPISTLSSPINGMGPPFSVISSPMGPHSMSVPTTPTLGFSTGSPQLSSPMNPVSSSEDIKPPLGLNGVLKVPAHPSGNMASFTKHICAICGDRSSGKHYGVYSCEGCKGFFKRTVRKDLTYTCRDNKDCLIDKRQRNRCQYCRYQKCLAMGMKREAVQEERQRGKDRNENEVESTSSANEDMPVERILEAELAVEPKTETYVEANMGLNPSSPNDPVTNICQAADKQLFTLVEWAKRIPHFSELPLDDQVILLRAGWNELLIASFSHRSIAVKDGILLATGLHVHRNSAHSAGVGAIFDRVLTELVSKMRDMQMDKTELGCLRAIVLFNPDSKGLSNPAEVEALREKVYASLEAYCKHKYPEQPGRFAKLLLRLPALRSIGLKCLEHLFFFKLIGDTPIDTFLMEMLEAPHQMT
Chain of Estrogen receptor beta (Homo sapiens) (Q92731 whole entry, looked up, the tested form may be a part): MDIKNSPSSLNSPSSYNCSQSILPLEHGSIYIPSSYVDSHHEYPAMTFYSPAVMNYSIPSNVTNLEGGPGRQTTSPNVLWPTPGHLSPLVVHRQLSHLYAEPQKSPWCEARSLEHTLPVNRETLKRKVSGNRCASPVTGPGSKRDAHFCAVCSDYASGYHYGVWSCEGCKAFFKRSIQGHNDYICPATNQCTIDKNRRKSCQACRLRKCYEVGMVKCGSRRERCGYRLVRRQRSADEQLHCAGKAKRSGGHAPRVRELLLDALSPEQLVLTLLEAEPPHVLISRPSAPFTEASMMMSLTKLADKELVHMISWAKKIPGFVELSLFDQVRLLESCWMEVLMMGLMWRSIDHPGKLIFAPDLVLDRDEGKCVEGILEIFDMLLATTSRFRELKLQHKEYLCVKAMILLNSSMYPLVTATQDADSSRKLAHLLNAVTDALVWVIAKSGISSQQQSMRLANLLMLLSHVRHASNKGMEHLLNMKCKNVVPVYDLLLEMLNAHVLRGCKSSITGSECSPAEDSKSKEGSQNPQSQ
Chain of mouse Estrogen Receptor alpha (Era), Esr1 (gene 13982) (P19785 whole entry, looked up): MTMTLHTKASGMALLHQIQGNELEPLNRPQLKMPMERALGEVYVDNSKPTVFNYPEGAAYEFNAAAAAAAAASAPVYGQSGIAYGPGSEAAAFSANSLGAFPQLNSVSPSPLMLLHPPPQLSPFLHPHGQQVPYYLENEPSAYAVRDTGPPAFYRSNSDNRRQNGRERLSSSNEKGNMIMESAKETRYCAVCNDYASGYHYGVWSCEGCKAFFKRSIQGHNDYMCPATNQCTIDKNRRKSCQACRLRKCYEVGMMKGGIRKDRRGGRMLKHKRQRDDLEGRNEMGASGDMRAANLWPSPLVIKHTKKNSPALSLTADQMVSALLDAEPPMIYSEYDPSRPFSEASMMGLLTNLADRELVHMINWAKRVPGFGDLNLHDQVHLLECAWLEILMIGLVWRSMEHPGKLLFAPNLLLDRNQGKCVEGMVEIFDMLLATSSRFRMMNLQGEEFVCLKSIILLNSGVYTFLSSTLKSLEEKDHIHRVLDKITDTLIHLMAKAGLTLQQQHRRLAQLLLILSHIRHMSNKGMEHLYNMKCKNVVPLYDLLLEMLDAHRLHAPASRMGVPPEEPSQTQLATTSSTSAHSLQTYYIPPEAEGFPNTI
Chain of Estrogen receptor (Homo sapiens) (P03372 whole entry, looked up): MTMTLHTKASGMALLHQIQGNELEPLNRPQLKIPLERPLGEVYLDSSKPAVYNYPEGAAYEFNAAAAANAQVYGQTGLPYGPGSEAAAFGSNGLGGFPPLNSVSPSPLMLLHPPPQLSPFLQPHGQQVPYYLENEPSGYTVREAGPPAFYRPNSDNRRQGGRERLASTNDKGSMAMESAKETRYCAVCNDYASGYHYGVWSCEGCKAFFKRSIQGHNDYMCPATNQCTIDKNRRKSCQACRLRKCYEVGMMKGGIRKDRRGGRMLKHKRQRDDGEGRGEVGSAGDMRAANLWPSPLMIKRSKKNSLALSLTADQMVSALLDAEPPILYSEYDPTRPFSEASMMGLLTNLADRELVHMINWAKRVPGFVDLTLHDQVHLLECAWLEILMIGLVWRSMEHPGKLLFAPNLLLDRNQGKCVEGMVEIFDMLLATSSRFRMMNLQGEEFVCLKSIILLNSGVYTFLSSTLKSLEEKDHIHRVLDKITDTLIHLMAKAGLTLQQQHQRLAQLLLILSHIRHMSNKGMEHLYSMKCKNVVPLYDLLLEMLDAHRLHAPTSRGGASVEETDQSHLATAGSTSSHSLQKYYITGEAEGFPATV
Chain of Peroxisome proliferator-activated receptor gamma (Homo sapiens) (P37231 whole entry, looked up): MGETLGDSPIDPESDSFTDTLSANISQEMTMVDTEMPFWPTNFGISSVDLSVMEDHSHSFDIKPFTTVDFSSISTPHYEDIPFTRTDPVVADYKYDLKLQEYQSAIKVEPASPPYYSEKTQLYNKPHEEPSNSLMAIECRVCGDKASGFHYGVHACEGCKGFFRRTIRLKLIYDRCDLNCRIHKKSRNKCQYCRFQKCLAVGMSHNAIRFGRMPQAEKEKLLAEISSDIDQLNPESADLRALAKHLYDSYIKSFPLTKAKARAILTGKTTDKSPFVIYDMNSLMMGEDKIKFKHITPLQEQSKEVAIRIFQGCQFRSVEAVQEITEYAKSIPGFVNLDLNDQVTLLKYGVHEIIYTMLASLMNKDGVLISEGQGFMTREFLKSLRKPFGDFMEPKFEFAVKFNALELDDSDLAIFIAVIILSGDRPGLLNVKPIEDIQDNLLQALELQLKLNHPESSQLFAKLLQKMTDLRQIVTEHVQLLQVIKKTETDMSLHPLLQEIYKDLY

As for `O=C(CCl)Nc1ccccc1`, the molecule was called inactive in test [1], in test [2], in [3], in test [4], in test [5] and in [7]. Further, the molecule was called inactive in [8]. The AC50 in test [6] is 84.8 µM (active).
For the molecule `CC(C=O)Cc1ccc2c(c1)OCO2` (stereo unspecified), in test [9], the molecule was classed as inactive.
Regarding `N#CCC#N`, the molecule was classed as inactive in test [1], in [4], in test [5], in test [6] and in test [7].
For the molecule `O=c1[nH]c(=O)n(Cl)c(=O)n1Cl`, the result in test [1] and in test [10] was inactive.
On to `O=S1(=O)OC(c2cc(Br)c(O)c(Br)c2)(c2cc(Br)c(O)c(Br)c2)c2ccccc21`, for which the AC50 is 4.18 µM (active) in test [11]; 0.426 µM (active) in test [9]; 5.92 µM (active) in [1]; 3.11 µM (active) in [12]; 2.87 µM (active) in test [2]; 0.214 µM (active) in test [4]. For the same molecule, in test [10], the AC50 is 71.9 µM (active). The outcome in test [3], in [5], in test [6], in test [7] and in test [13] was inactive.
In the case of `CCOP(=S)(OCC)O/N=C(\C#N)c1ccccc1`, the result in test [1], in test [13] and in test [10] was inactive. Further, the results for the AC50 in [5] and in test [8] were 50 µM (active) and 32.5 µM (active), respectively.
As for `CCCCCCCCCCCCc1cccc(S(=O)(=O)O)c1`, the AC50 is 4.55 µM (active) in test [9], 26.6 µM (active) in test [1], 32.9 µM (active) in test [14] and 18.7 µM (active) in [15]. The molecule was classed as inactive in [10].
Regarding `O=C(O)C1(c2ccc3c(c2)OC[C@H](Cc2ccc(-c4ccccc4)cc2)[C@H]3O)CCCC1`, the molecule was called inactive in test [16]. For the same molecule, the AC50 in test [15] is 5.29 µM (active); in test [8], 77 µM (active); in test [13], 90 µM (active); in [10] it was 76.2 µM (active) and 86.6 µM (active).
For the molecule `CCC[CH2][Sn]([Cl])([Cl])[CH2]CCC`, the AC50 was 38 µM (active) in [16]; 3.88 µM (active) in [9]; 5.56 µM (active) in test [1]; 1.76 µM (active) in test [6]; 3.3 µM (active) in test [7]. The outcome in test [2], in test [3] and in test [5] was inactive.
Turning to `O=C(CBr)c1ccc(O)cc1`, the molecule was classed as inactive in [1], in [5], in test [8], in test [13] and in test [10].
Turning to `O=c1oc2ccccc2c(O)c1C(CC(O)c1ccc(-c2ccc(Br)cc2)cc1)c1ccccc1` (stereo unspecified), the AC50 in test [9] is 7.76 µM (active).
`O=C1c2ccccc2C(=O)C1C(=O)C(c1ccccc1)c1ccc(Cl)cc1` (stereo unspecified): the AC50 in [9] was 3.72 µM (active); in [12], 4.96 µM (active); in test [2], 16.2 µM (active); in test [3], 1.12 µM (active); in test [10], 50 µM (active). The molecule was called inactive in test [4], in [6] and in [7].
For `Cc1cccc(OP(=O)(Oc2cccc(C)c2)Oc2cccc(C)c2)c1`, in test [9], the call was inactive.
Consider `Nc1ccc(N)cc1`, for which the values for the AC50 in test [11], in test [1] and in [5] were 31.7 µM (active), 25 µM (active) and 12.4 µM (active), respectively. Further, the molecule was called inactive in [13] and in [10].
